Each structure is given as a SMILES string. ± gives the standard deviation of the averaged measurements.
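Also: TDF denotes transformed human dermal fibroblasts of mesenchymal origin.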

The subject of the experiment is TDF. Put plainly: cell number relative to DMSO (% of DMSO); higher = more cells (less growth inhibition / toxicity). As to conditions: concentration: 10 µM; 24 h. The gist of the method: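 After 24 h at 37 °C with compounds at 10 µM, in triplicate, HCC1569 and TDF cells were fixed with 3.7% formaldehyde. Immunostaining used a rabbit anti-H1.0 antibody and an AlexaFluor 647 secondary, with DAPI, and six fields per well were imaged at ×10. H1.0 nuclear intensity or cell number is presented as percent of the plate control, from the median of replicates, with HCC1569 values smoothed for positional effects.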
`FC(F)(F)c1ccccc1-n1ccnc1` [1-[2-(Trifluoromethyl)phenyl]imidazole] had a cell number of 96. With `Cc1cc(Nc2ncc3cc(-c4c(Cl)cccc4Cl)c(=O)n(C)c3n2)ccc1F` the figure was 7.32; with `C=CCc1ccc(O)c(-c2cc(CC=C)ccc2O)c1` [Magnolol], 98.2; with `CC(C)[N+](C)(CCOC(=O)C1c2ccccc2Oc2ccccc21)C(C)C.[Br-]` [Propantheline bromide], 107. `Cc1cccc(Nc2ccccc2C(=O)O)c1C` [Mefenamic acid] had a cell number of 107. With `Cc1cc(C)c(S(=O)(=O)Nc2cccc(C(F)(F)F)c2)c(C)c1` the figure was 90.

`CC(=O)OC1C(C)OC(Oc2c(-c3ccc(O)cc3)oc3cc(O)cc(O)c3c2=O)C(O)C1OC(C)=O` (stereo not drawn) [RSK Inhibitor, SL0101] showed a cell number of 92.8. `CC(C[N+](C)(C)C)OC(N)=O` (stereo not drawn) [Carbamyl-beta-methylcholine]: the cell number was determined as 99.5. Compound `CC12CCc3occc3C1CCC13CC(CCC12)C(O)(CO)C3` (stereo not drawn) [Cafestol] gave a cell number of 101.

`Cc1cc(C(C)(C)C)c(O)c(C)c1CC1=NCCN1.Cl` [Oxymetazoline.HCl] displayed a cell number of 97.8. As to `Cl.Cl.Cl.Ic1ccc(N2CCN(Cc3c[nH]c4ncccc34)CC2)cc1` [L-750,667 trihydrochloride], the cell number was determined as 101. As for `COc1ccccc1N1CCN(CCCNc2cc(=O)n(C)c(=O)n2C)CC1.Cl` [Urapidil hydrochloride], the figure is 102; as for `N#Cc1cc2nc([O-])c([O-])nc2cc1[N+](=O)[O-].[Na+].[Na+]` [CNQX disodium], 101; as for `O=P(O)(O)C(Cl)(Cl)P(=O)(O)O` [Clodronic acid], 103. With `CN1CCN2c3ccccc3Cc3ccccc3C2C1.Cl` (stereo not drawn) [Mianserin.HCl] the figure was 112; with `CCCCCCCOc1cc2c(cc1/C(C)=C/c1ccc(C(=O)O)cc1)C(C)(C)CCS2(=O)=O`, 101. As for `CN(C)C(=N)N=C(N)N` [Metformin], the figure is 94; as for `O=c1c(O)c(-c2ccccc2O)oc2cc(O)cc(O)c12` [Datiscetin], 106; as for `Cn1cnc2c(NC3CCCC3)ncnc21` [N6-Cyclopentyl-9-methyladenine], 98.1. With `O=C1Nc2ccc(Cl)cc2C(C#CC2CC2)(C(F)(F)F)O1` (stereo not drawn) [Efavirenz], the cell number is 98.5. As for `COC1C(OC(=O)C=CC=CC=CC=CC(=O)O)CCC2(CO2)C1C1(C)OC1CC=C(C)C` (stereo not drawn) [Fumagillin], the figure is 98.7 ± 8.4; as for `CC1=NS(=O)(=O)c2cc(Cl)ccc2N1` [Diazoxide], 111 ± 7.2. Take `CCCCCCCCCCCCCCCCOCC(COP(=O)([O-])OCC[N+](C)(C)C)OC(=O)NC` (stereo not drawn): the cell number amounted to 95.7. With `O=C1NC(c2cccc([N+](=O)[O-])c2)=CCN1c1ccccc1O` the figure was 104; with `CN(C)CCCOC1C(C(O)CO)OC2OC(C)(C)OC21.Cl` (stereo not drawn) [Amiprilose hydrochloride], 106; with `Cl.Cl.c1ccc2c3c([nH]c2c1)C1C2CCC(C4CCCNC42)N1CC3` (stereo not drawn), 100. With `CCCCCCCCC=CCCCCCCCCCCCCC(=O)O` [14(E)-Tricosenoic acid] the figure was 98.1; with `Cc1cnc(-c2cc(N3CCN(C(=O)CCS(C)(=O)=O)CC3)ncc2Cl)c(C)c1.Cl`, 103.

Source of the values: the supplement of paper PMC7156485.
